Several values for one entry are separate records, joined by “and”; a condition that tells them apart may be missing. Equal entries are not always repeated. Among all 5,500 compounds or so, about 2,000 (36%) were called active. Inconclusive results (about 18%) are left out. Rule as the data show it: active = normalized growth mostly below about 0.91 (no sharp cut-off); inconclusive = no clear call, values can overlap the other calls; inactive = mostly above about 0.92. The list shows a part of the results.
Test: chemical genetic growth profiling, strain panel (AID 1159580);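 also: tested at 20 µM; growth read once vehicle control cultures reached saturation at 30 °C; 1 = growth at the plate median or of vehicle wells; lower values mean less growth of the strain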
Conditions: growth OD

Measured: normalized growth

CC(C(=O)O)c1cccc(C(=O)c2ccccc2)c1 (stereo not drawn)
inactive: S. cerevisiae deletion strains, locus YJR075W, strain HOC1, hits give low values 1 and 1.06 | S. cerevisiae deletion strains, locus YKL009W, strain mrt4, hits give low values 0.982 | S. cerevisiae deletion strains, locus YKL068W, hits give low values 0.971 | S. cerevisiae deletion strains, locus YKL085W, strain MDH1 (second series), hits give low values 0.968 | S. cerevisiae deletion strains, locus YKL085W, strain MDH1, hits give low values 0.968 | S. cerevisiae deletion strains, locus YKL160W, strain elf1, hits give low values 0.978 | S. cerevisiae deletion strains, locus YKL190W, strain CNB1, hits give low values 0.994 | S. cerevisiae deletion strains, locus YKR001C, strain vps1, hits give low values 0.992 | S. cerevisiae deletion strains, locus YKR026C, strain gcn3, hits give low values 0.984 | S. cerevisiae deletion strains, locus YKR091W, strain srl3, hits give low values 0.989 | S. cerevisiae deletion strains, locus YLL001W, strain dnm1, hits give low values 0.984 | S. cerevisiae deletion strains, locus YLL026W, hits give low values 0.982 | S. cerevisiae deletion strains, locus YLL041C, strain sdh2, hits give low values 1.01 | S. cerevisiae deletion strains, locus YLR027C, strain aat2, hits give low values 0.991 | S. cerevisiae deletion strains, locus YLR039C, strain RIC1, hits give low values 0.993 | S. cerevisiae deletion strains, locus YLR058C, strain SHM2, hits give low values 0.997 | S. cerevisiae deletion strains, locus YLR102C, strain apc9, hits give low values 0.974 | S. cerevisiae deletion strains, locus YLR113W, strain HOG1, hits give low values 1.02 | S. cerevisiae deletion strains, locus YLR221C, strain rsa3, hits give low values 1.01 | S. cerevisiae deletion strains, locus YLR258W, strain gsy2, hits give low values 0.987 | S. cerevisiae deletion strains, locus YLR262C, strain YPT6 (second series), hits give low values 0.987 | S. cerevisiae deletion strains, locus YLR262C, strain YPT6, hits give low values 0.968 | S. cerevisiae deletion strains, locus YLR268W, strain sec22, hits give low values 0.972 | S. cerevisiae deletion strains, locus YLR320W, strain mms22, hits give low values 0.971 | S. cerevisiae deletion strains, locus YLR330W, strain CHS5, hits give low values 0.985 | S. cerevisiae deletion strains, locus YLR342W, strain FKS1 (second series), hits give low values 1.01 | S. cerevisiae deletion strains, locus YLR342W, strain FKS1, hits give low values 1 | S. cerevisiae deletion strains, locus YLR357W, strain rsc2, hits give low values 0.933 | S. cerevisiae deletion strains, locus YLR370C, strain arc18, hits give low values 0.979 | S. cerevisiae deletion strains, locus YLR371W, strain rom2, hits give low values 0.978 | S. cerevisiae deletion strains, locus YLR384C, strain iki3, hits give low values 0.963 | S. cerevisiae deletion strains, locus YLR418C, strain cdc73, hits give low values 0.971 | S. cerevisiae deletion strains, locus YML016C, strain PPZ1, hits give low values 0.996 | S. cerevisiae deletion strains, locus YML032C, strain rad52, hits give low values 0.996 | S. cerevisiae deletion strains, locus YML120C, strain ndi1, hits give low values 0.994 | S. cerevisiae deletion strains, locus YML124C, strain tub3, hits give low values 0.971 | S. cerevisiae deletion strains, locus YMR058W, strain fet3, hits give low values 0.995 | S. cerevisiae deletion strains, locus YMR078C, strain ctf18, hits give low values 0.959 | S. cerevisiae deletion strains, locus YMR125W, strain sto1, hits give low values 0.991 | S. cerevisiae deletion strains, locus YMR129W, hits give low values 0.981 | S. cerevisiae deletion strains, locus YMR205C, strain PFK2, hits give low values 0.985 | S. cerevisiae deletion strains, locus YMR223W, strain ubp8, hits give low values 0.976 | S. cerevisiae deletion strains, locus YMR231W, strain pep5, hits give low values 0.985 | S. cerevisiae deletion strains, locus YMR307W, strain GAS1, hits give low values 0.995 | S. cerevisiae deletion strains, locus YNL067W, strain RPL9B, hits give low values 1.04 | S. cerevisiae deletion strains, locus YNL071W, strain lat1, hits give low values 0.997 | S. cerevisiae deletion strains, locus YNL175C, strain NOP13, hits give low values 1.02 | S. cerevisiae deletion strains, locus YNL183C, strain NPR1, hits give low values 0.955 | S. cerevisiae deletion strains, locus YNL197C, strain WHI3, hits give low values 0.992 | S. cerevisiae deletion strains, locus YNL209W, strain ssb2, hits give low values 0.999 | S. cerevisiae deletion strains, locus YNL224C, strain SQS1, hits give low values 0.997 | S. cerevisiae deletion strains, locus YNL233W, strain BNI4, hits give low values 1.05 | S. cerevisiae deletion strains, locus YNL248C, strain rpa49, hits give low values 0.968 | S. cerevisiae deletion strains, locus YNL250W, strain rad50, hits give low values 0.927 | S. cerevisiae deletion strains, locus YNL271C, strain bni1, hits give low values 0.956 | S. cerevisiae deletion strains, locus YNL298W, strain CLA4, hits give low values 0.973 | S. cerevisiae deletion strains, locus YNL307C, strain MCK1, hits give low values 0.978 | S. cerevisiae deletion strains, locus YNL322C, strain KRE1 (second series), hits give low values 0.953 | S. cerevisiae deletion strains, locus YNL322C, strain KRE1, hits give low values 0.994 and 1.03 | S. cerevisiae deletion strains, locus YNR049C, strain mso1, hits give low values 0.995 | S. cerevisiae deletion strains, locus YNR052C, strain pop2, hits give low values 0.958 | S. cerevisiae deletion strains, locus YOL006C, strain TOP1, hits give low values 1.06 | S. cerevisiae deletion strains, locus YOL012C, strain htz1 1.22 | S. cerevisiae deletion strains, locus YOL147C, strain pex11, hits give low values 0.977 | S. cerevisiae deletion strains, locus YOR001W, strain rrp6, hits give low values 1 | S. cerevisiae deletion strains, locus YOR061W, strain CKA2, hits give low values 1 | S. cerevisiae deletion strains, locus YOR069W, strain VPS5, hits give low values 0.987 | S. cerevisiae deletion strains, locus YOR070C, strain gyp1, hits give low values 0.985 | S. cerevisiae deletion strains, locus YOR080W, strain dia2, hits give low values 0.996 | S. cerevisiae deletion strains, locus YOR083W, strain WHI5 (second series), hits give low values 1.02 | S. cerevisiae deletion strains, locus YOR083W, strain WHI5, hits give low values 0.918 | S. cerevisiae deletion strains, locus YOR106W, strain vam3, hits give low values 0.963 | S. cerevisiae deletion strains, locus YOR136W, strain idh2, hits give low values 0.988 | S. cerevisiae deletion strains, locus YOR144C, strain elg1, hits give low values 0.98 | S. cerevisiae deletion strains, locus YOR184W, strain ser1, hits give low values 0.977 | S. cerevisiae deletion strains, locus YOR231W, strain MKK1, hits give low values 1.04 | S. cerevisiae deletion strains, locus YOR265W, strain rbl2, hits give low values 0.999 | S. cerevisiae deletion strains, locus YOR270C, strain vph1, hits give low values 1 | S. cerevisiae deletion strains, locus YOR290C, strain snf2, hits give low values 0.985 | S. cerevisiae deletion strains, locus YOR316C, strain cot1, hits give low values 0.968 | S. cerevisiae deletion strains, locus YPL051W, strain arl3, hits give low values 0.966 | S. cerevisiae deletion strains, locus YPL055C, strain LGE1, hits give low values 1.1 | S. cerevisiae deletion strains, locus YPL078C, strain atp4, hits give low values 0.972 | S. cerevisiae deletion strains, locus YPL106C, strain sse1, hits give low values 0.962 | S. cerevisiae deletion strains, locus YPL240C, strain hsp82, hits give low values 0.994 | S. cerevisiae deletion strains, locus YPL241C, strain CIN2, hits give low values 0.993 | S. cerevisiae deletion strains, locus YPL256C, strain CLN2, hits give low values 1.02 | S. cerevisiae deletion strains, locus YPR119W, strain clb2, hits give low values 0.963 | S. cerevisiae deletion strains, locus YPR141C, strain kar3, hits give low values 0.973 | S. cerevisiae deletion strains, locus YPR163C, strain tif3, hits give low values 0.979 | S. cerevisiae deletion strains, locus YPR167C, strain met16, hits give low values 0.977 | S. cerevisiae deletion strains, strain wtn01, hits give low values 0.971 | S. cerevisiae strains, strain wild type, hits give low values 1

From PubChem BioAssay AID1159580 (chemical genetic matrix, 2015)
